Screens from PubChem.
The list is not random: actives were taken first. Their share in the collection is about 3%.
DAGLB inh – diacylglycerol lipase beta (human) inhibition; HEK293T DAGLB membrane lysate, EnzChek fluorogenic substrate; 0.059% of 340,000 active; inhibition, % at 5.17 µM; Q8NCG7; in the data active = inhibition above about 34%;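 note: 0% = enzyme with vehicle and 100% = wells lacking enzyme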
PAFAH1B3 FP inh – PAFAH1B3 (human) inhibition. Q15102. recombinant PAFAH1B3, FP-rhodamine probe, fluorescence polarization. inhibition, % at 3.39 µM. 0.28% of 340,000 active;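 active = inhibition above the screen-wide average of all tested compounds plus 3 SD, cut at about 25% in these data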;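 note: 0% = enzyme with DMSO only and 100% = wells lacking PAFAH1B3 protein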
PAFAH1B2 inh – blocks human PAF acetylhydrolase 1b catalytic subunit 2. recombinant PAFAH1B2, FP-rhodamine activity probe, fluorescence polarization. 1.2% of 340,000 active. inhibition, % at 3.39 µM. P68402;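 active = inhibition above the mean of all tested compounds plus 3 SD, cut at about 24% in these data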;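 note: 0% = enzyme with DMSO and 100% = wells lacking PAFAH1B2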
Target sequence (P68402 whole entry, looked up): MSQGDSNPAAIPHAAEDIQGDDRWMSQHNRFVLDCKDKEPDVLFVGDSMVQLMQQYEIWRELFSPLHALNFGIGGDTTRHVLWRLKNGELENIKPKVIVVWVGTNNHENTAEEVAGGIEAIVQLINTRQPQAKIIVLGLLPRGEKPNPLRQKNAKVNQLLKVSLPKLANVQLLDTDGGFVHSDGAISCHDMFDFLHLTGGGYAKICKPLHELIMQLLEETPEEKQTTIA
ATG4B inh – ATG4B (human) cysteine protease inhibition. 0.51% of 340,000 active. ATG4B cleavage of LC3-PLA2, NBD-HPC fluorescence, 1 h. inhibition, % at 8.33 µM; in the data active = inhibition above about 40%
PAFAH2 inh – PAFAH2 (human) inhibition; Q99487; 0.99% of 340,000 active; inhibition, % at 3.39 µM; AID 492956; recombinant PAFAH2, FP-rhodamine activity probe, fluorescence polarization;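 active = inhibition above the mean over all tested compounds plus 3 SD, cut at about 30% in these data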;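 note: inhibitors block probe labeling of enzyme so polarization drops; 0% = enzyme with DMSO and 100% = wells lacking PAFAH2 protein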
pPAFAH FP inh – pPAFAH (human) enzyme inhibition; Q13093; recombinant pPAFAH, FP-rhodamine probe fluorescence polarization; inhibition, % at 3.39 µM; 1.5% of 330,000 active;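 active = inhibition above the mean inhibition across the screen plus 3 SD, cut at about 25% in these data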;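 note: inhibitors block binding of the rhodamine activity-based probe so polarization drops; 0% = enzyme with DMSO and 100% = wells lacking pPAFAH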
Target sequence (Q13093 whole entry, looked up): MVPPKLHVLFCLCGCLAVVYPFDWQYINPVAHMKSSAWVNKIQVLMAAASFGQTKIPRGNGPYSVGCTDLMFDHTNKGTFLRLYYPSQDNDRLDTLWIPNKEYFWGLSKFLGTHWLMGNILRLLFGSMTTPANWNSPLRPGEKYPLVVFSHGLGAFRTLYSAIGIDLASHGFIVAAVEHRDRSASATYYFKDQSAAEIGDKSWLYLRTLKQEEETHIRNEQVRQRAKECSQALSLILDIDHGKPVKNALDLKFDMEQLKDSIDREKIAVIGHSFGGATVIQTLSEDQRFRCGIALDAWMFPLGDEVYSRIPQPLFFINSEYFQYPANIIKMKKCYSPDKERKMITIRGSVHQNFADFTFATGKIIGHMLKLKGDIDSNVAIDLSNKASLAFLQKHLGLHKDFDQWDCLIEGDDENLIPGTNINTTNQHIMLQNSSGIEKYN
An asterisk follows results filed as active; . = no result given.

SMILES	DAGLB inh	PAFAH1B3 FP inh	PAFAH1B2 inh	ATG4B inh	PAFAH2 inh	pPAFAH FP inh
Cc1occc1C(=O)N/N=C/C1=C(N2CCOCC2)C(=C\c2ccc(Cl)cc2)/CC1	-2.0	2.6	-1.5	1.8	-4.9	8.4
CCCC(=O)Oc1ccc(N(C(=O)CCC)S(=O)(=O)c2cccs2)cc1	-0.8	1.3	6.0	-9.2	3.9	30.3*
COc1cc(NC(=O)c2ccc(COc3ccccc3Br)o2)cc(OC)c1OC	-2.0	13.0	8.0	-1.5	0.7	25.9*
CCc1ccc(NC(=O)COC(=O)CC2CCCC2)cc1	-7.9	6.3	1.6	-1.9	76.1*	26.4*
CC(C)c1ccc(NS(=O)(=O)c2ccc3[nH]cc(C(=O)N4CCC(C(N)=O)CC4)c(=O)c3c2)cc1	-1.1	6.0	2.4	-12.2	1.3	69.6*
COc1cc(CNC(=O)CCCC/C=C/C(C)C)ccc1O	-3.3	4.6	3.1	-4.0	-2.1	25.4*
O=C(CSc1nccc(=O)[nH]1)Nc1cccc(S(=O)(=O)N2CCOCC2)c1	-1.0	7.7	2.0	-3.9	2.2	29.9*
Cc1ccc(CNS(=O)(=O)c2ccc3c(c2)NC(=O)CO3)cc1	2.0	10.4	26.0*	3.9	-8.5	2.8
Cn1c(=O)oc2cc(S(=O)(=O)N3CCC(N4CCCCC4)CC3)ccc21	-0.6	10.1	3.4	-18.6	-4.1	2.8
CCNC(=O)COC(=O)C1CCN(S(=O)(=O)c2ccc3c(c2)OCCO3)CC1	1.4	4.6	-0.8	-3.8	3.0	8.4
O=C(CCC(=O)NC1CCCCC1)Nc1cccnc1	-2.9	0.2	-1.5	-3.4	5.6	2.2
Cc1ccc(C(C)C)c(OCC(=O)NNC(=O)CC2OC(=O)c3ccccc32)c1 (stereo not drawn)	-0.1	1.6	11.6	-1.3	4.9	15.5
O=C(COC(=O)c1ccc2c(c1)OCCO2)NCc1ccc(Cl)cc1	-3.9	.	.	.	.	.
Cc1ccc(C(CNS(=O)(=O)c2ccc(F)cc2C)N2CCN(C)CC2)cc1 (stereo not drawn)	-0.2	1.7	-2.1	-0.9	0.9	-0.6
Cc1ccc(S(=O)(=O)N2CCCN(C(=O)c3cc4ccccc4[nH]3)CC2)cc1	0.8	11.3	14.8	-5.5	-2.5	0.1
O=C(O)Cc1ccc(NS(=O)(=O)c2ccc3ccccc3c2)cc1	-2.4	6.3	22.3	2.0	1.1	7.2
CCOc1cc(CNc2ccc(N3CCOCC3)cc2)cc(Br)c1OCC	2.2	8.0	3.6	-6.4	7.3	25.0*
O=c1oc(/C=C/c2ccc([N+](=O)[O-])s2)nc2ccccc12	-3.1	-1.8	6.5	-4.1	19.0	5.5
O=C(COC(=O)c1ccc(Cl)nc1)Nc1ncc(Cl)cc1Cl	-0.6	8.9	2.0	1.2	5.9	1.9
CCC(C)(NC=O)C(=O)Nc1c(C)cccc1C (stereo not drawn)	-2.9	1.9	-5.4	-1.7	-5.2	-0.6
Cc1ccc(-c2csc(Cc3nc(-c4ccc5c(c4)CCC(=O)N5)cs3)n2)cc1	4.5	11.1	2.5	-10.1	10.5	25.5*
CCCCn1c(C23CC4CC(CC(C4)C2)C3)n[nH]c1=S	-1.7	-0.9	28.7*	-5.0	4.5	1.8
N#Cc1c(-c2ccccc2)c(C#N)c2nc3ccccc3n2c1N	-0.7	-4.0	5.9	-9.6	4.4	2.3
O=C(Nc1nnc(S(=O)(=O)N2CCCC2)s1)c1ccccc1Br	-2.2	6.2	6.4	12.9	-5.4	2.8
CC(C)C[C@@H]1NC(=O)[C@H](CO)NC(=O)c2cc([N+](=O)[O-])cc(I)c2OCC[C@@H](C(N)=O)NC1=O	1.8	3.4	3.5	-0.8	4.0	0.3
SMILES	DAGLB inh	PAFAH1B3 FP inh	PAFAH1B2 inh	ATG4B inh	PAFAH2 inh	pPAFAH FP inh
O=C(Cc1ccc([N+](=O)[O-])cc1)Nc1ccc2c(c1)CCC2	-1.6	7.0	0.3	3.3	4.2	15.2
C[C@@H]1CN([C@@H](C)CO)C(=O)CCCn2nncc2CO[C@H]1CN(C)C	-0.5	.	.	.	.	.
Cc1ccc[n+](C2C(c3ccc([N+](=O)[O-])cc3)C(C#N)=C([S-])NC2(O)C2CC2)c1 (stereo not drawn)	1.8	-1.2	1.8	3.8	1.6	7.7
O=C1c2ccccc2-c2onc3c(N4CCN(CCO)CC4)cc(N4CCN(C(=O)c5ccco5)CC4)c1c23	20.4	-77.8	-57.9	27.2	-108.9	29.1*
CCCCn1c(N)c(N(CCOC)C(=O)c2ccc(N3C(=O)c4ccccc4C3=O)cc2)c(=O)[nH]c1=O	-2.2	3.2	1.9	-59.5	-4.6	.
CC1CCN(S(=O)(=O)c2ccc(Br)s2)CC1	-6.6	-0.6	28.7*	-0.5	-7.2	-1.4
COc1ccc(C(=O)OCC(=O)Nc2ncc([N+](=O)[O-])s2)cc1OC	7.7	30.4*	9.4	9.4	40.2*	24.5
COc1cccc(C(=O)/C(C#N)=N/Nc2cccc(-c3ccnc(C)n3)c2)c1	5.9	5.8	3.8	-9.9	4.2	31.7*
Cc1cccc[n+]1C1C(c2ccccc2)C(C#N)=C(C(=C=[N-])C#N)NC1(O)C1CC1 (stereo not drawn)	13.0	21.3	16.3	-11.7	30.5*	28.8*
Cc1cc(NS(=O)(=O)c2ccc(NC(=O)Cc3cccs3)cc2)no1	-2.1	-3.5	6.2	-3.2	6.3	6.8
NS(=O)(=O)c1ccc(CCNc2ncnc3c2c(-c2ccccc2)cn3-c2ccc(F)cc2)cc1	-0.9	4.0	1.5	-9.8	10.3	26.8*
C/C(N)=C(/C#N)C(=O)COC(=O)CSc1ccccc1	-4.9	-6.7	26.2*	4.8	-8.0	2.5
CCOC(=O)c1c(C)[nH]c(C(=O)OCc2ccccc2F)c1C	-4.5	4.7	4.0	-8.0	5.4	29.5*
Cc1ccc(-n2nc3c(c2NC(=O)c2c(-c4ccccc4Cl)noc2C)CSC3)cc1	.	.	.	42.6*	.	2.3
COc1ccc(S(=O)(=O)N2CCN(C(=S)NCCc3ccccc3)CC2)cc1	1.7	3.3	27.1*	-0.5	1.4	-3.9
COc1ccc(S(=O)(=O)N2CCCCC2)cc1NC(=S)Nc1ccccc1	1.1	13.0	-1.8	-2.0	-2.4	2.9
COc1ccc(NC(=O)Cc2nnc(SCC(=O)Nc3ccc(F)cc3)n2C)cc1	-0.7	-0.7	-1.4	-7.9	-4.5	4.8
Cc1cc(C)cc(NC(=O)Cn2nnc3ccccc3c2=O)c1	-2.6	10.6	0.5	0.2	-2.1	3.8
CS(=O)(=O)N1CCN(C(=O)Cc2ccc(Br)cc2)CC1	-0.3	11.7	-1.4	-1.4	6.0	-1.3
CN(C)C(=O)COC(=O)c1ccccc1Nc1ccc(SC(F)F)cc1	-0.7	9.5	4.1	8.8	5.6	25.8*
Cc1nc2ccccc2c(=O)n1/N=C/c1ccccc1O	3.0	7.7	3.2	-14.7	-6.9	1.4
COc1ccc(-n2cc(-c3ccccc3)c3c(NCCOCCO)ncnc32)cc1	-7.5	6.4	-0.3	1.1	-8.5	28.2*
